Here are results for seven compounds from PubChem BioAssay (NCI).

Among the test systems are DU-145 prostate; K-562 leukemia; MALME-3M melanoma; MDA-MB-231 breast; RXF 393 renal; SF-268 CNS; SF-295 CNS; SF-539 CNS; UACC-257 melanoma; M14 melanoma; HCT-15 colon; HT29 colon; SNB-75 CNS; SNB-19 CNS; U251 CNS; PC-3 prostate; SK-MEL-5 melanoma; UACC-62 melanoma; LOX IMVI melanoma; SK-MEL-28 melanoma.
Assay in all cases: NCI-60 one-dose screen, 48 h (100 = growth as untreated, 0 = no growth, -100 = all killed)
Details in all cases: 10 µM unless noted

Molecules are shown by their SMILES. About 83,000 compounds went through this panel and 20% of them were active in at least one assay; those are over-represented in the sample as a whole.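 The endpoint reported here, percent growth, reads 100 for growth as untreated, 0 for no net growth and -100 for all cells dead.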 A number with no mark means an inactive call. Activity calls are given as the source filed them. How the source made its calls: active means growth percent below 10; inactive means the rest.

As for `O=C(CCl)NNc1nccc(Nc2ccc(S(=O)(=O)Nc3ccncc3)cc2)n1`, the growth in the assay with DU-145 prostate was 32.1%; with K-562 leukemia, 17.6%; in the assay on MALME-3M melanoma it was 32.2%; in the assay with MDA-MB-231 breast, 46.7%; in the assay on RXF 393 renal it was 48.2%; in the assay on SF-268 CNS, 37.6%. The growth with SF-295 CNS is 67.7%; in the assay on SF-539 CNS it was 5.24% (active); in the assay on UACC-257 melanoma, 52.1%; in the assay with M14 melanoma, 45.2%; in the assay with HCT-15 colon, 22.2%; in the assay with HT29 colon, 27.4%. Also, the growth in the assay on SNB-75 CNS was 54.7%; in the assay on SNB-19 CNS, 31.1%; in the assay on U251 CNS it was -9.06% (active); with PC-3 prostate it was 56%; in the assay with SK-MEL-5 melanoma, 7.95% (active); in the assay with UACC-62 melanoma, 31.4%. In addition, the growth with LOX IMVI melanoma is 17.6%; in the assay on SK-MEL-28 melanoma, 53.7%.
With `COc1ccc(C(=S)N2CCN(c3ccc(Cl)cc3)CC2)cc1`, the growth is 113% in the assay on DU-145 prostate; 88% with K-562 leukemia; 125% in the assay with MALME-3M melanoma; 76.7% in the assay with MDA-MB-231 breast; 126% in the assay on RXF 393 renal; 100% in the assay with SF-268 CNS. The growth in the assay on SF-295 CNS is 117%; in the assay with SF-539 CNS, 102%; in the assay with UACC-257 melanoma it was 96.1%; in the assay on M14 melanoma, 99.7%; in the assay with HCT-15 colon it was 116%; in the assay with HT29 colon, 102%. Also, the growth in the assay with SNB-75 CNS was 112%; with SNB-19 CNS, 86.3%; in the assay with U251 CNS, 101%; in the assay on PC-3 prostate it was 103%; in the assay on SK-MEL-5 melanoma it was 96.8%; with UACC-62 melanoma it was 84.5%. The growth in the assay on LOX IMVI melanoma was 104%; with SK-MEL-28 melanoma, 110%.
For `CC1(C)N=C(N)N=C(N)N1c1ccc(CCCCc2ccccc2)c(Cl)c1`, the growth in the assay with DU-145 prostate is 27%; with K-562 leukemia, 18%; in the assay on MALME-3M melanoma, 52.2%; in the assay on MDA-MB-231 breast it was 42.5%; with RXF 393 renal, 30.6%; with SF-268 CNS it was 19.6%. Moreover, the growth in the assay on SF-295 CNS is 29.6%; with SF-539 CNS it was -3.79% (active); in the assay with UACC-257 melanoma, 3.22% (active); with M14 melanoma, 33.5%; in the assay with HCT-15 colon, 20.5%; in the assay on HT29 colon it was -11.2% (active). Moreover, the growth is 18.3% with SNB-75 CNS; 21.4% with SNB-19 CNS; 3.58% (active) in the assay with U251 CNS; 6.3% (active) in the assay with PC-3 prostate; -76.1% (active) in the assay on SK-MEL-5 melanoma; 8.84% (active) with UACC-62 melanoma. The growth in the assay with LOX IMVI melanoma was 8.69% (active); with SK-MEL-28 melanoma it was 25.2%.
Consider `[2H]C([2H])([2H])Oc1ccc(F)cc1/C=C/C(=O)/C=C(O)/C=C/c1cc(F)ccc1OC([2H])([2H])[2H]`, for which the growth with DU-145 prostate is 95.3%; in the assay with K-562 leukemia, 84%; in the assay on MALME-3M melanoma, 104%; in the assay with MDA-MB-231 breast it was 108%; in the assay on RXF 393 renal it was 103%; with SF-268 CNS, 89.8%. For the same compound, the growth was 103% with SF-295 CNS; 107% in the assay with SF-539 CNS; 89.6% in the assay on UACC-257 melanoma; 85.1% in the assay with M14 melanoma; 79.9% in the assay with HCT-15 colon; 98.8% in the assay on HT29 colon. In addition, the growth was 94.9% in the assay on SNB-75 CNS; 91.8% with SNB-19 CNS; 76.8% in the assay on U251 CNS; 93.1% with PC-3 prostate; 92.8% with SK-MEL-5 melanoma; 80.6% in the assay on UACC-62 melanoma. The growth with LOX IMVI melanoma was 85.1%; with SK-MEL-28 melanoma it was 116%.
On to `CCNc1nc(O)c(/C=C2\C=Nc3ncccc32)s1`, for which the growth with DU-145 prostate is 9.93% (active); in the assay with K-562 leukemia it was 26.3%; in the assay on MALME-3M melanoma, -6.17% (active); in the assay with MDA-MB-231 breast, 10.7%; in the assay on RXF 393 renal, -39.3% (active); in the assay with SF-268 CNS it was -5.81% (active). Further, the growth is 4.95% (active) with SF-295 CNS; -64.2% (active) in the assay with SF-539 CNS; -15.9% (active) with UACC-257 melanoma; 0.692% (active) in the assay on M14 melanoma; 16% with HCT-15 colon; 4.26% (active) with HT29 colon. Moreover, the growth in the assay on SNB-75 CNS was -71.8% (active); in the assay with SNB-19 CNS it was 9.99% (active); in the assay on U251 CNS, -9.45% (active); in the assay with PC-3 prostate, 2.3% (active); in the assay with SK-MEL-5 melanoma, 9.15% (active); in the assay on UACC-62 melanoma, -16% (active). In addition, the growth in the assay on LOX IMVI melanoma is 1.75% (active); in the assay on SK-MEL-28 melanoma it was -17.2% (active).
`O=C(NC1CC(F)C1)c1cc2cccnc2n1-c1ccc(Cl)c(Cl)c1` (stereo not given): the growth in the assay with DU-145 prostate was 106%; in the assay on K-562 leukemia it was 96.3%; with MALME-3M melanoma, 113%; with MDA-MB-231 breast it was 96.5%; in the assay with RXF 393 renal, 102%; in the assay with SF-268 CNS, 91.6%. For the same compound, the growth in the assay with SF-295 CNS was 95.1%; in the assay on SF-539 CNS, 98%; in the assay with UACC-257 melanoma, 96.9%; in the assay with M14 melanoma it was 111%; with HCT-15 colon, 96.6%; in the assay with HT29 colon, 101%. Also, the growth was 89.1% in the assay with SNB-75 CNS; 95.2% in the assay with SNB-19 CNS; 93.9% in the assay with U251 CNS; 89.8% in the assay with PC-3 prostate; 98.9% in the assay with SK-MEL-5 melanoma; 83.7% in the assay on UACC-62 melanoma. Also, the growth in the assay with LOX IMVI melanoma is 89.6%; in the assay with SK-MEL-28 melanoma, 117%.
Regarding `O=C(Nc1ccc(Cl)cc1)Oc1c(Cl)c(Cl)c(Cl)c(Cl)c1Cl`, the growth with DU-145 prostate was 97.9%; with K-562 leukemia, 89.9%; in the assay on MALME-3M melanoma it was 93.7%; in the assay with MDA-MB-231 breast, 92.9%; in the assay on RXF 393 renal it was 106%; with SF-268 CNS, 92.9%. Also, the growth was 83.2% in the assay with SF-295 CNS; 94.8% in the assay with SF-539 CNS; 100% in the assay on UACC-257 melanoma; 96.8% in the assay on M14 melanoma; 94.5% in the assay on HCT-15 colon; 96.1% in the assay with HT29 colon. The growth in the assay on SNB-75 CNS is 83.3%; with SNB-19 CNS it was 98.1%; in the assay on U251 CNS it was 98%; in the assay on PC-3 prostate, 89.4%; with SK-MEL-5 melanoma, 95.3%; in the assay with UACC-62 melanoma, 81.3%. For the same compound, the growth in the assay on LOX IMVI melanoma is 86.1%; in the assay on SK-MEL-28 melanoma, 105%.
